# Measurements from PubChem BioAssay AID587 (National Center for Advancing Translational Sciences (NCATS), 2007).
# About 35 (0.06%) of roughly 59,000 compounds were called active. Another 19% or so got no clear call; they are omitted. No stated cut-off is given here; in the data, active means max dye-equivalent concentration above about 10 nM; inconclusive means between about 1.1 nM and that limit; inactive means weaker than that. The full list was thinned out, with actives kept by preference.
# Experiment: qHTS Assay for Spectroscopic Profiling in Texas Red Spectral Region
# Settings: Compound fluorescence, Texas Red channel, 547/618 nm
# Text: NIH Molecular Libraries Screening Centers Network [MLSCN] NIH Chemical Genomics Center [NCGC] […] Occasionally, the artifactual effect may originate from the compound#s own spectral or other biophysical properties which generally tend to track its assay concentration. Pre-screening/profiling the library with respect to the compounds# spectral properties should help one exclude false positives early on. While the most informative fluorescent profiling data set is obtained by performing a full excitation and emission scan of each well by using a monochromator-based plate reader, such an approach is practical only on a very limited scale as scanning each well requires long time. An alternative approach, applied here, is to perform plate reader scans using selected excitation and emission wavelength pairs to generate a multidimensional relational database that correlates compound concentration and the respective relative fluorescence intensity at a given wavelength set. A standard curve of Texas Red (TR) present on each plate as six-point concentration series, was used to compute a normalized fluorescence response, termed dye-equivalent concentration, for each compound at each concentration.
# NCGC Assay Protocol Summary: Buffer: 100 mM Tris buffer, pH 8.0 Dye standard plate: The wells in columns 1 through 4 of a Kalypsys polypropylene 1536-well compound plate were filled with standard solutions of fluorophore corresponding to the spectral region of interest. Solutions of TR were placed in the following wells: U1, V1: 3 mM, U2, V2: 300 uM, U3, V3: 30 uM, U4, V4: zero (DMSO), W1, X1: 3 uM, W2, X2: 900 nM, W3, X3: 300 nM, W4, X4: zero (DMSO). Assay Steps: Six uL of buffer were dispensed to 1536-well Greiner black plates. Compounds and dye standards (23 nL) were transferred via Kalypsys PinTool. The plates were incubated for 15 min at room temperature, and then read on ViewLux (Perkin-Elmer) High-throughput CCD imager using 547 nm and 618 nm excitation and emission filter set. Keywords: NIH Roadmap, MLSCN, MLI, MLSMR, qHTS, NCGC, Texas Red, Fluorescent Profiling.
row,SMILES,max dye-equivalent concentration
1,COC(=O)N1CCC2(CCCN(c3ccncc3)C2)CC1,inactive
2,COCCn1c(=O)c(-c2ccc(OC)cc2)nc2cnc(Oc3cccc(Cl)c3)nc21,inactive
3,Cn1c(=S)c2[nH]c(SCCCc3ccccc3)nc2n(C)c1=O,inactive
4,CC(C)c1ccc(NC(=O)NC2CCCCC2)cc1,inactive
5,Cc1cc(C)c(C#N)c(SCc2ccccc2C(=O)O)n1,inactive
6,CCOC(=O)c1[nH]c2ccc(C)cc2c1N=C(C)N(C)C,inactive
7,O=C(c1cnccn1)N1CCC[C@@]2(CCN(Cc3ccncc3)C2)C1,inactive
8,CSc1ncccc1C(=O)OCC(=O)N1CCOCC1,inactive
9,Cn1cc(-c2nc3cnc(N4CCNCC4)nc3n(CCc3ccccc3)c2=O)c2ccccc21,inactive
10,COc1ncc2nc(-c3ccc(Cl)cc3)c(=O)n(C)c2n1,inactive
11,Oc1ccc2ccccc2c1C=NCc1c(O)ccc2ccccc12,inactive
12,CCOC(=O)CCc1c(C)c(C#N)c2[nH]c3ccccc3n2c1=O,inactive
13,N#Cc1ccc(OCCN2C(=O)NC3(CCSC3)C2=O)cc1 (configuration not stated),inactive
14,O=C(NCCCCO)C(F)(F)C(F)(F)C(F)(F)C(=O)NCCCCO,inactive
15,Cc1cnc(NC(=O)CSc2nnc(-c3ccc(Cl)cc3Cl)n2N)s1,inactive
16,COC(=O)CNC(=O)c1ccc2c(c1)S(=O)(=O)c1ccccc1C2=O,inactive
17,Cc1cc(N2CCCCC2)nc2ccc(Cc3ccc4nc(N5CCCCC5)cc(C)c4c3)cc12,inactive
18,CCC[C@H]1C(=O)N2C(N(C)C)=Nc3ccc(C)cc3N2C1=O,inactive
19,O=c1c(-c2ccc(F)c(F)c2)nc2cncnc2n1-c1ccccc1,inactive
20,Fc1cnc(N2CCOCC2)nc1NCc1ccccc1,inactive
21,CN(C)CCNC(=O)C(C(=O)c1ccccc1)n1ccccc1=O (configuration not stated),inactive
22,CN1CCN(c2ncc3nc(-c4ccc(Cl)cc4)c(=O)n(-c4ccccc4)c3n2)CC1,inactive
23,Cn1c(-c2ccc(C(=O)c3ccccc3)s2)nc2ccccc21,inactive

row,SMILES,max dye-equivalent concentration
1,COc1ncc2nc(-c3ccc(Cl)cc3)c(=O)n(-c3ccccc3)c2n1,inactive
2,CS(=O)(=O)N(CC(=O)NCc1ccco1)c1ccc2c(c1)OCO2,inactive
3,O=C(O)[C@@H](S)[C@H](S)C(=O)O,inactive
4,CN1CCN(S(=O)(=O)c2ccc(NC(=O)C3CCCO3)cc2)CC1 (configuration not stated),inactive
5,O=C(Nc1ccccc1F)c1cc(S(=O)(=O)N2CCCCC2)cs1,inactive
6,CCCCCC(=O)Nc1ccc2oc(-c3ccncc3)nc2c1,inactive
7,Cc1c(S(=O)(=O)O)ccc(N=Nc2c(O)c(C(=O)O)cc3ccccc23)c1Cl,inactive
8,CC(C(=O)N1CCOCC1)N1c2cccc3cccc(c23)S1(=O)=O (configuration not stated),inactive
9,COc1ccc2nccc(C(=O)O)c2c1,inactive
10,CC(C)NC(=O)N1CC[C@@]2(CCCN(C(=O)c3ccco3)C2)C1,inactive
11,Cn1c(=O)c2c(n(Cc3ccccc3)c1=O)NC(=O)C2CC(=O)N1CCc2ccccc2C1 (configuration not stated),inactive
12,COc1ccccc1NC(=O)CSc1nc2sc(C)c(C)c2c(=O)n1Cc1ccco1,inactive
13,COc1cccc(Cn2c(=O)c(CCc3ccccc3)nc3cnc(N(C)C)nc32)c1,inactive
14,O=c1c(-c2cc(F)cc(F)c2)nc2cnc(Oc3ccccc3)nc2n1C[C@H]1CCCO1,inactive
15,CCCC(=O)N1c2ccc(-c3csc(N)n3)cc2CC1C (configuration not stated),inactive
16,CC(C)C(=O)Nc1cccc(C(=O)Nc2ccc3c(c2)OCO3)c1,inactive
17,COc1ccc(C(=O)n2nc(-c3ccc(C)cc3)nc2N)cc1OC,inactive
18,COCCn1c(=O)c(-c2cccc(F)c2)nc2cncnc21,inactive
19,CSc1ccc(-c2c(C#N)c(N)nc3c2c(C)nn3-c2ccccc2)cc1,inactive
20,CN/C(=C\[N+](=O)[O-])NCCSCc1csc(CN(C)C)n1,inactive
21,O=c1[nH][nH]c(=O)c2cc(N3CCCC3)ccc12,inactive
22,CCNc1ncc2ncc(=O)n(Cc3cccc(OC)c3)c2n1,inactive
23,Cc1cnc(CNc2cc(-c3c(C)noc3C)ncn2)cn1,inactive

row,SMILES,max dye-equivalent concentration
1,CN1CCN2c3ccccc3Cc3ccccc3[C@@H]2C1,inactive
2,COCCn1c(=O)c(C)nc2cnc(N(C)C)nc21,inactive
3,CN1CCc2c(sc3c2c(NCc2ccco2)nc2nnnn23)C1,inactive
4,Cc1nc2cnc(N3CCN(C)CC3)nc2n(CCC#N)c1=O,inactive
5,N#Cc1ccccc1-c1ccc2ncnc(NCc3cccnc3)c2c1,inactive
6,CCOc1ccc(C2C(C(=O)O)c3ccccc3C(=O)N2CCN2CCOCC2)cc1 (configuration not stated),inactive
7,O=C(CN(c1ccc2c(c1)OCCO2)S(=O)(=O)c1ccccc1)Nc1ccc2c(c1)OCO2,inactive
8,C=C(C)CSc1nc(N)c2c3c(sc2n1)CCC3,inactive
9,C[N+]1(CCNC(=O)/C=N/O)CCCCC1,inactive
10,O=C(NCc1ccco1)c1cnn2c(C(F)(F)F)cc(-c3ccco3)nc12,inactive
11,COc1ccc(OC)c(CN2C(=O)CCC2(C)C(=O)NC2CCCCCC2)c1 (configuration not stated),inactive
12,CC[C@]1(C)CC(=O)NC1=O,inactive
13,COc1ccc(NS(=O)(=O)c2ccc(NC(=O)C(C)(C(F)(F)F)C(F)(F)F)cc2)nn1,inactive
14,Cc1ccc2nc(-c3ccc(SCC(=O)Nc4cc(C)on4)nc3)[nH]c2c1,inactive
15,O=C(NCc1ccccn1)c1cc2ccccc2oc1=O,inactive
16,O=C(COc1ccc2c3c(c(=O)oc2c1)CCC3)NC1CCCCC1,inactive
17,Cc1oc(-c2cccc(Cl)c2)[n+]([O-])c1C,inactive
18,c1ccc2c(Nc3ccncc3)nc(-c3ccc4c(c3)OCO4)nc2c1,inactive
19,COc1ccc(CCn2c(-c3ccco3)nc3nc4ccccc4nc32)cc1OC,inactive
20,Cc1cc(N2C(=O)C(=O)/C(=C(/O)c3ccc(Cl)cc3)C2c2cccc(Br)c2)no1 (configuration not stated),inactive
21,COC(=O)[C@@H]1[C@H]2C[C@H]3c4[nH]c5cc(OC)ccc5c4CCN3C[C@@H]2C[C@@H](OC(=O)c2cc(OC)c(OC)c(OC)c2)[C@@H]1OC,inactive
